Source: PubChem BioAssay AID1159580 (chemical genetic matrix, 2015)
Several values for one entry are separate records, joined by “and”; a condition that tells them apart may be missing. Equal entries are not always repeated. In all, about 5,500 compounds went through this assay and about 2,000 (36%) were called active. Roughly 18% stayed inconclusive and do not appear here. Rule as the data show it: active = normalized growth mostly below about 0.91 (no sharp cut-off); inconclusive = no clear call, values can overlap the other calls; inactive = mostly above about 0.92. The list shows a part of the results.

Test: chemical genetic growth profiling, strain panel (AID 1159580);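 also: tested at 20 µM; growth read once vehicle control cultures reached saturation at 30 °C; 1 = growth at the plate median or of vehicle wells; lower values mean less growth of the strain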
Conditions: S. cerevisiae deletion strains, growth OD

Measured: normalized growth

CC[C@H]1CN2CCc3cc(OC)c(OC)cc3C2C[C@@H]1CC1NCCc2cc(OC)c(OC)cc21 (some centres undefined)
inactive: locus YAL021C, strain ccr4, hits give low values 0.988 | locus YAL026C, strain drs2, hits give low values 0.989 | locus YAL030W, strain snc1, hits give low values 0.983 | locus YBL061C, strain skt5, hits give low values 1 | locus YBR009C, strain hhf1, hits give low values 0.971 | locus YBR021W, strain FUR4, hits give low values 1.02 | locus YBR023C, strain chs3, hits give low values 0.987 | locus YBR171W, strain sec66, hits give low values 0.996 | locus YBR229C, strain ROT2, hits give low values 0.997 | locus YBR231C, strain swc5, hits give low values 0.993 | locus YBR279W, strain paf1, hits give low values 0.979 | locus YCL011C, strain gbp2, hits give low values 0.983 | locus YCL016C, strain dcc1, hits give low values 0.996 | locus YCL029C, strain bik1, hits give low values 0.989 | locus YCL069W, strain vba3, hits give low values 0.98 | locus YCR088W, strain abp1, hits give low values 0.995 | locus YDL005C, strain med2, hits give low values 0.988 | locus YDL035C, strain GPR1, hits give low values 1.01 | locus YDL040C, strain nat1, hits give low values 0.965 | locus YDL074C, strain BRE1, hits give low values 1 | locus YDL101C, strain DUN1, hits give low values 1.01 | locus YDL134C, strain PPH21, hits give low values 1 | locus YDL185W, strain tfp1, hits give low values 1 | locus YDL192W, strain arf1, hits give low values 0.987 | locus YDR001C, strain nth1, hits give low values 0.982 | locus YDR069C, strain doa4, hits give low values 0.946 | locus YDR101C, strain arx1, hits give low values 0.988 | locus YDR137W, strain rgp1, hits give low values 0.961 | locus YDR150W, strain NUM1, hits give low values 1.02 | locus YDR159W, strain sac3, hits give low values 0.899 | locus YDR162C, strain NBP2, hits give low values 1.03 | locus YDR195W, strain ref2 0.914 | locus YDR297W, strain sur2, hits give low values 0.979 | locus YDR318W, strain mcm21, hits give low values 1.01 | locus YDR334W, strain swr1, hits give low values 0.929 | locus YDR335W, strain msn5, hits give low values 0.974 | locus YDR388W, hits give low values 0.994 | locus YDR392W, strain spt3, hits give low values 0.917 | locus YDR502C, strain sam2, hits give low values 0.971 | locus YEL003W, strain gim4, hits give low values 0.979 | locus YEL037C, strain rad23, hits give low values 0.968 | locus YEL061C, strain CIN8 (second series), hits give low values 0.978 | locus YEL061C, strain CIN8, hits give low values 1.01 | locus YER015W, strain faa2, hits give low values 0.979 | locus YER016W, strain bim1, hits give low values 1.04 | locus YER110C, hits give low values 0.996 | locus YER111C, strain swi4, hits give low values 0.973 | locus YER155C, strain BEM2 (second series), hits give low values 0.962 | locus YER155C, strain BEM2, hits give low values 1.01 | locus YER167W, strain BCK2, hits give low values 1.01 | locus YFR010W, strain ubp6, hits give low values 0.956 | locus YGL078C, strain dbp3, hits give low values 0.986 | locus YGL086W, strain mad1, hits give low values 0.968 | locus YGL167C, strain pmr1, hits give low values 0.96 | locus YGL173C, strain kem1, hits give low values 0.962 | locus YGL227W, strain vid30, hits give low values 0.983 | locus YGL240W, strain doc1, hits give low values 0.945 | locus YGL248W, strain PDE1, hits give low values 1.02 | locus YGL253W, strain hxk2, hits give low values 0.95 | locus YGR078C, strain PAC10, hits give low values 1.02 | locus YGR135W, strain pre9, hits give low values 1.01 | locus YGR252W, strain gcn5, hits give low values 1 | locus YHR013C, strain ard1, hits give low values 0.941 | locus YHR027C, strain rpn1, hits give low values 0.985 | locus YHR030C, strain SLT2, hits give low values 1.01 and 1.04 | locus YHR079C, strain IRE1 (second series), hits give low values 1 | locus YHR079C, strain IRE1, hits give low values 1.12 | locus YHR094C, strain hxt1, hits give low values 0.997 | locus YHR129C, strain ARP1, hits give low values 1.01 | locus YHR142W, strain chs7, hits give low values 0.972 | locus YHR200W, strain rpn10, hits give low values 1.01 | locus YIL066C, strain RNR3, hits give low values 0.993 | locus YIL073C, strain SPO22, hits give low values 1.02 | locus YIL125W, strain kgd1, hits give low values 0.995 | locus YIR030C, strain dcg1, hits give low values 0.994 | locus YJL092W, strain hpr5, hits give low values 0.987 | locus YJL095W, strain BCK1 (second series), hits give low values 0.977 | locus YJL095W, strain BCK1, hits give low values 1.04 and 1.05 | locus YJL115W, strain asf1, hits give low values 0.962 | locus YJL129C, strain trk1, hits give low values 0.983 | locus YJL134W, strain LCB3, hits give low values 1.01 | locus YJL154C, strain vps35, hits give low values 0.979 | locus YJL164C, strain tpk1, hits give low values 0.978 | locus YJL166W, strain qcr8, hits give low values 0.962 | locus YJL168C, strain set2, hits give low values 1 | locus YJL187C, strain SWE1 (second series), hits give low values 1.02 | locus YJL187C, strain SWE1, hits give low values 0.979 | locus YJR043C, strain POL32, hits give low values 1.02 | locus YJR066W, strain TOR1, hits give low values 0.996 | locus YKL068W, hits give low values 1.01 | locus YKL085W, strain MDH1 (second series), hits give low values 1.02 | locus YKL085W, strain MDH1, hits give low values 1.02 | locus YKL160W, strain elf1, hits give low values 1.01 | locus YKR001C, strain vps1, hits give low values 1 | locus YKR026C, strain gcn3, hits give low values 0.986 | locus YKR091W, strain srl3, hits give low values 0.987 | locus YLL001W, strain dnm1, hits give low values 0.985 | locus YLL026W, hits give low values 0.992 | locus YLL041C, strain sdh2, hits give low values 0.989 | locus YLR027C, strain aat2, hits give low values 0.989 | locus YLR039C, strain RIC1, hits give low values 1.01 | locus YLR058C, strain SHM2, hits give low values 1.01 | locus YLR102C, strain apc9, hits give low values 0.999 | locus YLR113W, strain HOG1, hits give low values 1.06 | locus YLR221C, strain rsa3, hits give low values 0.984 | locus YLR258W, strain gsy2, hits give low values 0.985 | locus YLR262C, strain YPT6 (second series), hits give low values 0.978 | locus YLR262C, strain YPT6, hits give low values 1.06 | locus YLR268W, strain sec22, hits give low values 0.98 | locus YLR320W, strain mms22, hits give low values 0.948 | locus YLR330W, strain CHS5, hits give low values 1.01 | locus YLR342W, strain FKS1 (second series), hits give low values 0.987 | locus YLR342W, strain FKS1, hits give low values 1 | locus YLR357W, strain rsc2, hits give low values 0.967 | locus YLR370C, strain arc18, hits give low values 0.98 | locus YLR371W, strain rom2, hits give low values 0.994 | locus YLR384C, strain iki3, hits give low values 0.972 | locus YLR418C, strain cdc73, hits give low values 0.997 | locus YML016C, strain PPZ1, hits give low values 1.01 | locus YML032C, strain rad52, hits give low values 1.01 | locus YML120C, strain ndi1, hits give low values 0.977 | locus YML124C, strain tub3, hits give low values 0.994 | locus YMR058W, strain fet3, hits give low values 0.986 | locus YMR078C, strain ctf18, hits give low values 0.996 | locus YMR125W, strain sto1, hits give low values 0.975 | locus YMR129W, hits give low values 0.97 | locus YMR205C, strain PFK2, hits give low values 0.935 | locus YMR223W, strain ubp8, hits give low values 1.02 | locus YMR231W, strain pep5, hits give low values 0.979 | locus YMR263W, strain SAP30, hits give low values 1.02 | locus YMR307W, strain GAS1, hits give low values 1.08 | locus YNL067W, strain RPL9B, hits give low values 1.01 | locus YNL071W, strain lat1, hits give low values 0.956 | locus YNL128W, strain TEP1, hits give low values 1.01 | locus YNL183C, strain NPR1, hits give low values 1 | locus YNL209W, strain ssb2, hits give low values 0.99 | locus YNL233W, strain BNI4, hits give low values 1.01 | locus YNL248C, strain rpa49, hits give low values 0.961 | locus YNL250W, strain rad50, hits give low values 1.01 | locus YNL271C, strain bni1, hits give low values 0.998 | locus YNL298W, strain CLA4, hits give low values 1 | locus YNL307C, strain MCK1, hits give low values 0.997 | locus YNL322C, strain KRE1 (second series), hits give low values 0.983 | locus YNR049C, strain mso1, hits give low values 0.967 | locus YNR052C, strain pop2, hits give low values 1 | locus YOL006C, strain TOP1, hits give low values 1.03 | locus YOL012C, strain htz1 1.06 | locus YOL147C, strain pex11, hits give low values 0.994 | locus YOR001W, strain rrp6, hits give low values 0.98 | locus YOR061W, strain CKA2, hits give low values 1.02 | locus YOR069W, strain VPS5, hits give low values 1.01 | locus YOR070C, strain gyp1, hits give low values 1 | locus YOR080W, strain dia2, hits give low values 0.926 | locus YOR083W, strain WHI5, hits give low values 0.987 | locus YOR106W, strain vam3, hits give low values 1.01 | locus YOR136W, strain idh2, hits give low values 0.988 | locus YOR144C, strain elg1, hits give low values 1 | locus YOR184W, strain ser1, hits give low values 0.987 | locus YOR231W, strain MKK1, hits give low values 1.05 | locus YOR265W, strain rbl2, hits give low values 0.993 | locus YOR270C, strain vph1, hits give low values 0.958 | locus YOR290C, strain snf2, hits give low values 0.995 | locus YOR316C, strain cot1, hits give low values 0.992 | locus YPL051W, strain arl3, hits give low values 1.01 | locus YPL078C, strain atp4, hits give low values 1 | locus YPL106C, strain sse1, hits give low values 0.943 | locus YPL240C, strain hsp82, hits give low values 0.991 | locus YPL241C, strain CIN2, hits give low values 1.01 | locus YPL256C, strain CLN2, hits give low values 1.07 | locus YPR119W, strain clb2, hits give low values 1 | locus YPR141C, strain kar3, hits give low values 1 | locus YPR163C, strain tif3, hits give low values 0.985 | locus YPR167C, strain met16, hits give low values 1 | strain wtn01, hits give low values 0.96
